The record followed here is PubChem BioAssay (NCI).

Molecules are shown by their SMILES. Compounds without any hit were thinned out: in the full panel of roughly 83,000, 20% have a hit.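 Negative percent growth values reflect cell death: -40 means 40% of the cells present at the start died, and -100 means all died.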 A number with no mark means an inactive call. The source made the active and inactive calls. Rule for the calls: active = growth percent below 10; inactive = the rest.

Common to all, as to assay: NCI-60 one-dose screen, 48 h (100 = growth as untreated, 0 = no growth, -100 = all killed)
Holding throughout (details): 10 µM unless noted

Test [1] relates to HCT-15 colon.
Test [2] relates to HT29 colon.
In test [3] the test system is SNB-75 CNS.
Test [4] deals with SNB-19 CNS.
Test [5] has as its system U251 CNS.
Test [6] deals with PC-3 prostate.
Test [7] deals with SK-MEL-5 melanoma.
The subject of test [8] is UACC-62 melanoma.
The test system of test [9] is SK-MEL-28 melanoma.
For test [10], the system named is LOX IMVI melanoma.

As to `COc1cc(-c2csc(NC(=O)c3cc(C(F)(F)F)cc(C(F)(F)F)c3)n2)cc(OC)c1OC`, the growth in test [1] was 15.6%; in test [2], 21.3%; in test [3], 52.5%; in [4], 29.9%; in test [5], 21%; in test [6], 10.6%. Moreover, the values for the growth in test [7], in [8] and in test [9] were -30.1% (active), 3.9% (active) and 40.8%, respectively.

Take `CC(C)C(C(=O)CCN(C)C)c1ccc(Cl)cc1` (stereo unspecified): the growth in test [1] was 92.6%; in test [2] it was 106%; in [3], 87.8%; in test [4], 95.1%; in test [5], 83.7%; in test [6] it was 86.9%. Also, the growth in test [7] is 102%; in test [8] it was 89.7%; in test [9] it was 107%.

`CCCCNC(=O)NS(=O)(=O)c1ccc(N2N=C(c3ccc(C)cc3C)CC2c2ccc(OC)cc2)cc1` (stereo unspecified): the growth in test [1] was 47%; in test [2], 88%; in [3] it was 85.4%; in test [4], 81.2%; in [5] it was 44.9%; in test [6], 50.1%. Besides, the growth is 55.6% in [7], 60% in [8] and 44.8% in test [9].

Consider `COc1ccc2c(c1)C(=O)/C(=C/c1ccc(O)cc1)O2`, for which the growth is 52.1% in test [1]; 90.1% in [2]; 67.5% in test [3]; 89.3% in [4]; 92.9% in test [5]; 39.6% in [6]. In addition, the growth in [7] was 87.8%; in [8] it was 77.1%; in [9], 92.6%.

`CCC1=C[C@@H]2CN(C1)Cc1c([nH]c3ccccc13)[C@@](C(=O)OC)(c1cc3c(cc1OC)N(C=O)[C@H]1[C@@](O)(C(=O)OC)[C@H](OC(C)=O)[C@]4(CC)[C@@H]5C[C@@H]5CN5CC[C@]31[C@@H]54)C2`: the growth in test [1] was 10.3%; in test [2] it was -5.12% (active); in test [3] it was 8.7% (active); in [4], 28.3%; in [5], 11.8%; in test [6] it was 7.43% (active). For the same compound, the figures for the growth in test [7], in test [8] and in test [9] were -26.9% (active), 18.5% and 60.9%, respectively.

With `COc1ccccc1OCC(=O)Nc1sc2c(c1C(N)=O)CCC2`, the growth in [1] was 83.1%; in test [2], 74.1%; in test [3], 86.8%; in test [4] it was 70.4%; in [5] it was 60.9%; in test [6], 88.1%. The growth in test [8] was 49.7%; in test [10] it was 50.5%; in test [9] it was 101%.

For the compound `O=C1NC(Cc2c[nH]c3ccccc23)C(=O)N1Cc1ccc(Cl)cc1` (stereo unspecified), the growth in test [1] is 99.6%; in test [2], 105%; in [3], 90.1%; in test [4] it was 103%; in test [5], 94.1%; in test [6] it was 90.5%. Further, the growth in test [8] was 86.1%; in test [10], 89.1%; in [9] it was 109%.

Regarding `CCn1cc(C(=O)O)c(=O)c2cc(F)c(N3CCN(S(=O)(=O)c4ccc(OC)c(OC)c4)CC3)cc21`, the growth is 102% in test [1]; 102% in [2]; 85.5% in [3]; 96.2% in test [4]; 106% in [5]; 90% in test [6]. For the same compound, the growth in test [8] was 95.2%; in test [10], 85.8%; in test [9] it was 102%.

As for `COc1ccc(C2SCC(=O)N2NC(=O)c2ccc(NC(=O)c3ccccn3)cc2)cc1OC` (stereo unspecified), the growth in [1] is 107%; in [2], 97.8%; in test [3] it was 84.3%; in test [4], 95.5%; in [5], 94.2%; in test [6], 95.3%. Further, the figures for the growth in [8], in test [10] and in test [9] were 91.5%, 99.5% and 104%, respectively.

Take `O=C1CCCCN1CCCCC#Cc1ccccc1C#Cc1ccccn1`: the growth was 94.7% in test [1]; 88.6% in [2]; 91.9% in test [3]; 108% in test [4]; 88.9% in test [5]; 95.1% in [6]. The results for the growth in [8] and in test [9] were 83.9% and 110%, respectively.

Consider `C=C1C(=O)O[C@H]2[C@H]1CC/C(COC(=O)NCCc1ccc(OC)cc1)=C\CC[C@@]1(C)O[C@@H]21`, for which the growth is -7.21% (active) in [1]; -58.3% (active) in test [2]; 79.4% in test [3]; 45.8% in test [4]; 59.3% in test [5]; 45.6% in test [6]. In addition, the figures for the growth in test [8], in test [10] and in [9] were -46.7% (active), -26.8% (active) and -5.94% (active), respectively.

In the case of `COC12CC(=O)C(C(C)=O)=C(O)C1(C)c1c(O)c(C)c(O)c(C(C)=O)c1O2` (stereo unspecified), the growth in test [1] is 66.6%; in test [2], 86.5%; in test [3], 83.5%; in test [4], 52.8%; in test [5] it was 57.2%; in test [6], 73%. For the same compound, the growth is 40.6% in test [8], 57.5% in [10] and 86.4% in test [9].

For the compound `Cn1cc(C=O)c2ccccc21`, the growth in [1] is 103%; in [2], 100%; in test [3], 80%; in [4], 100%; in test [5] it was 98.5%; in [6] it was 83.4%. Further, the growth in test [8] is 106%; in test [10] it was 88.4%; in test [9], 109%.

In the case of `CC(=O)n1cc([C@H]2CC[C@H](c3cn(C(C)=O)c4ccccc34)c3c2[nH]c2ccccc32)c2ccccc21`, the growth in [1] is 58.7%; in test [2], 67.7%; in test [3] it was 87.4%; in test [4], 93.2%; in test [5] it was 82.9%; in [6], 53.2%. For the same compound, the growth in [8] is 64.4%; in [10], 79.5%; in test [9], 100%.

For the compound `Cc1cc(C(=O)O)c(N)c(C)n1`, the growth in test [1] is 100%; in [2], 112%; in test [3] it was 89.4%; in test [4] it was 110%; in test [5], 104%; in test [6] it was 96.4%. Besides, the growth is 96.6% in [8], 94.7% in test [10] and 117% in [9].

Take `COc1ccc(-n2cnc3c(sc4ncc(Cl)cc43)c2=O)cc1`: the growth in test [1] was 101%; in [2], 79.3%; in [3], 90.3%; in test [4] it was 108%; in [5], 74.7%; in [6], 83.1%. Besides, the growth was 109% in test [8], 58% in [10] and 102% in test [9].

With `Nc1ccccc1C#C/C=C\C#Cc1cccc(O)c1`, the growth is 44.1% in test [1]; 76.2% in test [2]; 42.8% in test [3]; 88.4% in test [4]; 43% in test [5]; 64.2% in test [6]. For the same compound, the results for the growth in test [8], in [10] and in [9] were 23.8%, 45.8% and 81.7%, respectively.

In the case of `NCCSC(c1ccccc1)(c1ccccc1)c1ccccc1`, the growth is 24.9% in test [1]; 0.695% (active) in test [2]; 12.5% in [3]; 53.3% in test [4]; 14.1% in test [5]; 19.4% in test [6]. Besides, the values for the growth in test [8], in test [10] and in test [9] were 29.5%, 25.9% and 43%, respectively.

On to `CCCCCCCCCCCCCCCCCCOc1cccc(CCOP(=O)(O)OCC[N+](C)(C)C)c1`, for which the growth in [1] was 87%; in test [2], 73.7%; in test [3], 83.1%; in test [4] it was 83.6%; in test [5], 67.7%; in test [6], 2.55% (active). Moreover, the growth in test [8] is 85.2%; in [10] it was 77.3%; in test [9], 94.2%.

Consider `C=C1C(=O)O[C@H]2[C@H]1CC/C(COC(=O)NCc1cc(OC)cc(OC)c1)=C\CC[C@@]1(C)O[C@@H]21`, for which the growth in test [1] was 1.86% (active); in [2] it was -40.2% (active); in test [3], 59.3%; in test [4] it was 42.3%; in [5], 40.7%; in test [6], 30.2%. The growth in test [8] was -44.9% (active); in test [10], -31% (active); in test [9] it was -20.2% (active).

`O=C(Nc1ccc(F)c(Cl)c1)c1n[nH]c(=O)c2ccccc12`: the growth in test [1] is 89.6%; in test [2], 112%; in test [3], 94.2%; in test [4], 104%; in test [5] it was 90.3%; in test [6], 112%. For the same compound, the figures for the growth in test [8], in test [10] and in test [9] were 81.4%, 87.4% and 115%, respectively.

Regarding `CC(C)(C)c1ccc(S(=O)(=O)Oc2ccc3c4c(c(=O)oc3c2)CCCCC4)cc1`, the growth in test [1] was 30.5%; in test [2] it was 15.8%; in test [3], 39.1%; in test [4] it was 82%; in test [5] it was 54.3%; in test [6], 32.9%. For the same compound, the growth in test [8] was 30.3%; in [10], 43.2%; in test [9], 39.4%.

For `COc1cc2nc(Cl)nc(NCCO)c2cc1OC`, the growth in test [1] is 99%; in test [2], 110%; in test [3], 86.1%; in test [4], 104%; in test [5] it was 96.5%; in test [6], 93.4%. Also, the growth in [8] was 108%; in test [10] it was 97.7%; in test [9], 112%.

Turning to `NC(C(=O)O)C(O)c1ccc(OCc2ccccc2)c(OCc2ccccc2)c1` (stereo unspecified), the growth in test [1] is 97.6%; in test [2] it was 97.3%; in [3], 77.6%; in test [4] it was 97.1%; in test [5], 91%; in test [6] it was 89.1%. Further, the growth in [8] is 97.8%; in [9], 110%.

As to `Cc1ccc(-c2csc3nc(C)c(CCCl)c(=O)n23)cc1`, the growth in [1] was 98.5%; in test [2] it was 105%; in test [3], 74.7%; in test [4], 100%; in [5], 106%; in test [6], 83.5%. In addition, the growth in [8] was 88.2%; in test [10] it was 89.1%; in [9], 113%.

For `Nc1nc(-c2ccccc2)cs1`, the growth in [1] was 106%; in [2] it was 100%; in test [3] it was 84.3%; in [4], 105%; in test [5], 98.9%; in test [6] it was 98.1%. For the same compound, the growth in [8] is 107%; in test [10], 97.9%; in [9] it was 109%.

Consider `CCCCCCCC/C=C\CCCCCCCCOc1ccccc1CCOP(=O)(O)OCC[N+](C)(C)C`, for which the growth in [1] is 46.7%; in [2], 10.9%; in [3], 55.4%; in [4], 20.1%; in test [5] it was 13.3%; in test [6] it was 0.679% (active). Moreover, the growth is 54.2% in test [8], 60.6% in test [10] and 89.1% in test [9].
